Source: PubChem BioAssay (National Center for Advancing Translational Sciences (NCATS))
Sm TGR block = inhibitors of Schistosoma mansoni thioredoxin glutathione reductase; AID 485364; purified TGR, DTNB reduction, TNB absorbance 405 nm; actives 3% (n = 360,000); Q962Y6; Potency, µM (titrated, usually from 114 µM), for the others: at the top dose activity change, negative = inhibition, hits mostly inhibitors; further: potency means the concentration at half of the fitted maximal effect; nearly all actives have a fitted effect of over 60% in size
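First, TGR (20 nM dispensed) and NADPH were mixed with compound. Second, a 15 min room-temperature incubation followed. Third, further NADPH and then DTNB were added to start the reaction. Finally, TNB absorbance was monitored kinetically.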
FBPA Giardia inh = inhibitors of Giardia lamblia fructose-1,6-bisphosphate aldolase; A8B2U2; purified Giardia FBPA; Potency, µM (top dose mostly 59.6 µM), for the others: top-dose activity, negative = inhibition, usual class: inhibitors; actives 0.71% (n = 290,000); AID 2451; further: potency means the concentration at half of the fitted maximal effect; nearly all actives have a fitted effect of over 55% in size
Target sequence (A8B2U2 whole entry, looked up): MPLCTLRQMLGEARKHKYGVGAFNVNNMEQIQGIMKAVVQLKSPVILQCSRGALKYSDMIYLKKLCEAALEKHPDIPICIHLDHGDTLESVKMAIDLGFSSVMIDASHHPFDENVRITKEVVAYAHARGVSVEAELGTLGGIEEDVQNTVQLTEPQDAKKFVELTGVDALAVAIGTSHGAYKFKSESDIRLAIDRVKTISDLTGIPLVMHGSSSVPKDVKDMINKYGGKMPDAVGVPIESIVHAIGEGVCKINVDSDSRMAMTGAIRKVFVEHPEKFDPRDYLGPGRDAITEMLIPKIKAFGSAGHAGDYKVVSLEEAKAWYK
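40 nM FBPA preincubated 10 min at RT with compound (up to 57.5 uM final), then substrate plus GAPDH/TPI/NAD/arsenate coupling and diaphorase/resazurin added. Fluorescence read after 20 min at RT, 525/598 nm.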
Pf growth 48h = inhibits P. falciparum growth in the first generation, 48 h. Potency, µM (top dose mostly 28.7 µM), for the others: at the highest dose activity change, negative = inhibition, actives largely listed as inhibitors. P. falciparum luciferase growth in erythrocytes, 48 h. AID 504832. actives 5.9% (n = 310,000); further: potency means the concentration at half of the fitted maximal effect
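Growth was read as firefly luciferase luminescence after a 48 h, 37 C, 5% CO2 exposure of compounds to reporter-bearing P. falciparum cultures (0.1% parasitemia, 2% hematocrit final) in Albumax-supplemented RPMI 1640.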
HCMV inh = human cytomegalovirus inhibition. AID 1259415. activity change, negative = inhibition, % at 57.5 µM. HFF cells, HCMV-luciferase reporter, 72 h; active compounds read low. actives 4.5% (n = 410,000); in the data active means activity change below about -60%; inconclusive means no clear call, values can overlap the other calls; inactive means above about -39%
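Two compound doses tested in HFFs infected with HCMV-luciferase, MOI 1 PFU/cell, 72 h at 37C. Lysate luminescence read with OneGlo; data normalized against buffer-only and 10uM Salinomycin inhibitor controls.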
Pf growth 96h = inhibits malaria parasite growth, 96 h. P. falciparum luciferase reporter growth, 96 h. Potency, µM (doses to about 28.7 µM), for the others: top-dose activity change, negative = inhibition, actives largely listed as inhibitors. actives 6.9% (n = 320,000); further: potency means the concentration at half of the fitted maximal effect
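Readout is luminescence from an integrated firefly luciferase in P. falciparum. Red cells, 2% hematocrit and 0.05% parasitemia final, were cultured with compound through two parasite generations (96 hours) at 37 C, 5% CO2.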
* marks the source's active call; other numbers are inactive results; ? = inconclusive; · = no result shown; ! = a repeat was not active; [ ] = dose if it differs, or a comment. In the library only some 14% were active in any assay of this set; here they are far more common. Unless noted, the call rests on the fitted dose curve; in most records, active means well fitted curve in the direction sought with a large enough effect; inconclusive means small, poorly fitted or top-dose-only effect, or another doubt; inactive means no such curve, though single readings can be large; an effect the other way counts as inactive or inconclusive. On the % scale 0 is the no-effect control and ±100 the full control effect.

SMILES | Sm TGR block | FBPA Giardia inh | Pf growth 48h | HCMV inh | Pf growth 96h
O=C(N/N=C(\c1ccccc1)c1ccccn1)c1ccccc1Cl | -1% | 20% | 2.3µM* | -114* | 2.6µM*
COc1ccc(/C=N/NC(=O)c2c(Br)cnn2C)c2ccccc12 | 7% | 14% | -14% | -23 | -22%
O=C(CSCc1cnn(-c2ccccc2)c1-n1cccc1)NCc1ccc(F)cc1 | 9% | · | · | 4 | ·
O=C1OC(c2ccccc2)=N/C1=C\C=C\c1ccccc1[N+](=O)[O-] | -8% | 2% | 19% | -6 | 0.47µM*
Cc1cc(OCC(=O)NCCCN2CCCC2=O)c2c(C)c(C)c(=O)oc2c1 | -11% | 11% | -15% | 32 | -10%
CC(C)C(=O)NCCSc1c[nH]c2ccccc12 | -7% | -2% | 2% | 23 | 12µM*
CC1CCCCC1NC(=O)C1CCN(c2c3c(nc4ncnn24)CCC3)CC1 (stereo not drawn) | -2% | 0% | 9.3µM* | 0 | -8%
CN(CC(=O)Nc1ccc(Cl)cc1)C(=O)CNC(=O)c1cccs1 | -4% | · | -25% | 0 | -16%
Cc1ccn2c(=O)nc(SCC(=O)N3CCCCC3)nc2c1 | -5% | · | 3% | -13 | ?
CSc1nc2ccccc2nc1N(C)S(=O)(=O)c1ccc(C)cc1 | 1% | ? | -4% | -66* | -9%
CCOc1ccccc1NC(=O)Cn1c(=O)oc2cc(Cl)ccc21 | -12% | 10% | -14% | -5 | 16%
Clc1ccc(CSc2ccc(-c3ccco3)nn2)cc1 | 28µM* | 0% | 146% | 30 | 36%
CCc1ccc(/C=C2/Sc3ccccc3N(CC(=O)NCCCN3CCOCC3)C2=O)cc1 | -19% | 9% | ? | -60* | ?
CN1CCc2cccc3c2[C@H]1Cc1ccc(O)c(O)c1-3 | · | ? | 2.9µM* | -66* | 2.3µM*!
COc1ccc(Cc2noc(-c3ccccc3)n2)cc1OC | 10% | 6% | 15% | ? | 33%
COc1ccc(CCN2C(=O)C3C4C=CC(C5CC45)C3C2=O)cc1OC (stereo not drawn) | 0% | 5% | 17% | -8 | 36%
O=C(C=Cc1ccco1)c1cc(Cl)ccc1O | · | · | · | -33 | ·
COc1ccc(OC)c(-n2nnnc2SCC(=O)Nc2ccccc2N2CCOCC2)c1 | 5% | 1% | 4% | ? | 28%
CC(=O)c1c(C)[nH]c(C(=O)OCC(=O)Nc2cccc(S(=O)(=O)N(C)C)c2)c1C | -10% | -2% | ? | -61* | ?
CC1Cc2cc(-c3csc(N)n3)ccc2O1 (stereo not drawn) | 9% | 3% | 88% | 51 | 0%
Cc1nn(CC(=O)NC2CCCCC2)c(=O)c2cc3cc(F)ccc3n12 | -9% | · | · | 9 | ·
CC1CCN(C2=NC(=O)/C(=C/c3ccccc3F)S2)CC1 | 0% | 0% | 2%[0.00184 µM] | ? | 32%
CC(=O)Nc1cc(-c2cccc(C(=O)NCCN(C)C)c2)cn2c(-c3ccccc3)cnc12 | · | · | · | -10 | ·
CC1(C)C(=O)OC(c2cccn2-c2cccc([N+](=O)[O-])c2)C2(CCCCC2)C1=O (stereo not drawn) | 0% | -3% | 13µM* | -39 | -25%
CC1(c2ccccc2)CC(C)(C)N(C(=O)c2cccc(Cl)c2)c2ccccc21 (stereo not drawn) | 0% | · | · | -72* | ·
SMILES | Sm TGR block | FBPA Giardia inh | Pf growth 48h | HCMV inh | Pf growth 96h
COc1ccc(OCCNC(=O)c2ccc3nc(C)c(N(C)Cc4ccc(NC(C)=O)cc4)n3c2)cc1 | · | · | · | -17 | ·
O=Cc1ccc(-c2ccccc2OC(F)(F)F)o1 | -22% | -1% | · | -7 | 10%
CN(Cc1nc2c(s1)CCCC2)C(=O)CCc1nnc(-c2ccccc2)o1 | ? | 3% | 30% | 11 | 9.3µM*
CCC(C)[C@H](NC(=O)N1CCN(c2cccc(C(F)(F)F)c2)CC1)C(=O)OC (stereo partly drawn) | -2% | 1% | · | -26 | 5.2µM*
O=S(=O)(c1ccc(Br)s1)N1CCN(c2ccc(F)cc2)CC1 | 25µM* | -13% | ? | 1 | -3%
COc1ccc(-n2c(=O)c(CCC(=O)N(C)Cc3cccs3)nc3ccccc32)cc1 | 9% | · | 13µM* | ? | ?
C/C(=C/c1oc2ccc(O)cc2c1[N+](=O)[O-])N(C)C | -8% | -6% | · | 64 | 15µM*
COc1ccc(N2CCN(C(CNC(=O)C3CCCCC3)c3ccco3)CC2)cc1 (stereo not drawn) | 1% | · | 13µM* | -10 | ?
CC(C)(C)C(=O)NC1CCN(S(C)(=O)=O)CC1 | -6% | 3% | -17% | 5 | 12µM*
COc1cccc(Cn2cnc3c(NS(=O)(=O)c4ccc(Cl)cc4Cl)c(C)c(C)cc32)c1 | -9% | 6% | 25% | -17 | 0%
COc1ccc(C)cc1NC(=O)C(NC(=O)c1cc(OC)c(OC)c(OC)c1)C(C)C (stereo not drawn) | 8% | -3% | -35% | 36 | 13µM*
Cc1ccc(NC(=O)CCS(=O)(=O)c2ccc3c(c2)oc(=O)n3C)c(Br)c1 | 32µM* | · | · | -20 | ·
COc1ccc2c(c1)Cc1sc(NC(=O)c3cccc(C)c3)nc1-2 | -12% | · | · | -70* | ·
CC(=O)Nc1ccc(NC(=O)CCS(=O)(=O)c2ccc3c(c2)oc(=O)n3C)cc1 | ? | · | 17% | -13 | 9.3µM*
Cc1ccc(C2NC(=O)c3c(sc(C)c3C)N2)c(O)c1 (stereo not drawn) | 25µM* | -19% | · | 40 | -3%
CCOC(=O)CC1C(=O)NCCN1C(=O)c1ccc(Cl)cc1 (stereo not drawn) | 0% | -5% | · | -2 | 35%
CCOC(=O)c1oc2ccc(S(=O)(=O)Nc3ccc4c(c3)n(C)c(=O)n4C)cc2c1C | -15% | -19% | ? | -65* | ·
CCSc1nc(-c2ccccc2)nc(C(Cl)Cl)n1 | -4% | 4% | -14% | -82* | 75%
COCCn1c(=O)c(C)nc2cnc(Oc3ccc(OC)cc3)nc21 | · | -26% | · | · | ·
COc1cc(C(=O)OC2C[C@H]3CC[C@@H](C2)N3C)ccc1O (stereo partly drawn) | -5% | 0% | 35% | 30 | 31%
CCc1ccc(C(=O)C(C)OC(=O)c2nc3nc(C)cc(C)n3n2)cc1 (stereo not drawn) | -10% | · | 11% | -21 | 1%
CCC(=O)N1CCc2cc(Br)cc(S(=O)(=O)CCC(=O)N3CCN(c4ccc(OC)cc4)CC3)c21 | -1% | · | · | 8 | ·
O=S(=O)(NCCc1nnc2ccc(SCc3cccc(Cl)c3)nn12)c1ccccc1 | 5% | · | · | -18 | ·
O=C(NC1CCCCC1)C(c1ccc2ncccc2c1)N(Cc1ccccc1)C(=O)c1cccs1 (stereo not drawn) | 1% | -2% | 10µM* | -62* | ?
Nc1nc2c(nc(Br)n2C2O[C@H]3COP(=O)(O)O[C@@H]3C2O)c(=O)[nH]1 (stereo partly drawn) | · | -1% | · | · | ·
